Test results taken from PubChem BioAssay AID651812 (National Center for Advancing Translational Sciences (NCATS), 2012).
The campaign covered roughly 2,100 compounds. About 650 (31%) were called active. Another 16% or so got no clear call; they are omitted. Calls follow the shape of the dose curve; as a rule, active = well fitted inhibition curve with a large enough effect; inconclusive = small, poorly fitted or top-dose-only effect; inactive = flat fitted curve, though single readings scatter. This is one part of the list.

experiment: qHTS for inhibitors of Vif-A3G interactions: Cherry picks; conditions: HeLa A3G-eYFP + Vif (tagged APOBEC3G with the HIV-1 protein that degrades it), 24 h; Potency: eYFP fluorescence increase; series mostly up to 36.9 µM; activity, negative = fluorescence increase: at the top concentration; also: nearly all actives have a fitted effect of over 80% in size; as to activity, negative = fluorescence increase: % of control where 0% means no effect
Summary of the method: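 HeLa cells stably expressing A3G-eYFP and Vif, cultured overnight then exposed to compounds at several concentrations for 24 hours at 37 C, 5% CO2; cellular yellow fluorescence (488 nm ex, 500-530 nm em) imaged on Acumen, MG132 positive control.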
Potency is read from the fitted curve at half-maximal effect.

activity, negative = fluorescence increase, inactive:
CCOC(=O)c1c(-c2ccc(C)cc2)csc1NC(=O)/C(C#N)=C/c1ccc(O)c(OC)c1 -17.2%
CC1(C(=O)Nc2ccc3c(c2)OCO3)Cc2c(-c3ccccc3)ccnc2O1 (centres undefined) 1.09%
Cc1ccc(S(=O)(=O)Nc2cc(Cl)c(O)c3ncccc23)cc1 -0.848%
CCCOC(=O)/C(=C\c1ccc([N+](=O)[O-])o1)NC(=O)c1ccccc1 2.95% [at 46.1 µM]
COc1ccccc1/C=N/NC(=O)c1cc2c(OC)c(OC)ccc2[nH]1 -4.72%
CCCN(C(=O)CSc1n[nH]c(-c2ccc(OC)cc2)n1)c1c(N)n(Cc2ccccc2)c(=O)[nH]c1=O -14.5% [at 46.1 µM]
COc1ccc(NC(=O)C2Cc3c(-c4cccc(NC(C)=O)c4)ccnc3O2)cn1 (centres undefined) -12.3%
O=C(Nc1cc(=O)[nH]c(=O)[nH]1)c1cc(Cl)ccc1Cl -6.68%
C=C(C(=O)c1ccccc1)C(NC(C)(C)C)c1ccccc1 (centres undefined) 4.2%
COc1cccc(/C=N/n2c(C3CCCCC3)n[nH]c2=S)c1O 8.61% [at 46.1 µM]
CCOc1ccccc1Nc1nnc(-c2cc3cc(Cl)ccc3oc2=O)s1 -23.4% [at 46.1 µM]
COc1ccc2nc(NC(=S)NC(=O)c3ccco3)sc2c1 -2.19% [at 46.1 µM]
CC(=O)Nc1ccc(S(=O)(=O)N2CCSc3ccccc32)cc1 -1.38%
O=C(N/N=C/c1ccc2c(c1)OCO2)c1cccc2ccccc12 -1.42%
COC(=O)c1sccc1NC(=S)Nc1cc(C)cc(C)c1 7.51% [at 46.1 µM]
O=C(Nc1nnc(-c2ccc3c(c2)CCCC3)o1)c1c(F)cccc1F 10.8% [at 46.1 µM]
COc1cccc(-c2cnc3c(NC=O)cc(-c4cc(OC)c(OC)c(OC)c4)cn23)c1 -0.111%
O=C(CSc1ccccc1)Nc1nc2ccccc2[nH]1 -8.99%
O=C(Nc1nc(-c2ccccn2)cs1)C1CCCC1 2.08% [at 46.1 µM]
Cc1c(C)n(Cc2ccccc2)c2ccc(C(=O)NCc3ccco3)cc12 -7.76% [at 46.1 µM]
CC(/C=N/NC(=O)c1cccc(F)c1)=C\c1ccccc1 -11.1%
CCC1=Nc2cc(C(=O)NCc3cccnc3)ccc2Sc2ccc(C)cc21 -8.44%
COc1ccc(OC)c(NC(=O)Cn2cnc3onc(-c4ccc(Cl)cc4)c3c2=O)c1 2.25% [at 46.1 µM]
O=c1[nH]cnc2n[nH]nc12 -24.1% [at 46.1 µM]
Oc1ccc(C2=NNC(=NCc3ccc4c(c3)OCO4)SC2)c(O)c1 -6.47%
CCCC(=O)NC(c1ccc(OC)cc1)c1c(O)ccc2ccccc12 (centres undefined) -6.1%
O=C(/C=C/c1ccco1)NC(=S)Nc1cccc(-c2nc3ccccc3o2)c1 -10.6%
COc1ccccc1Nc1c2c(nc3ccc(NC(=O)c4ccc(N(C)C)cc4)cc13)CCCC2 -3.16% [at 46.1 µM]
CC1C/C(=C/c2cccs2)C(=O)/C(=C/c2cccs2)C1 (centres undefined) 2.31%
CC(NC1=CC(=O)c2cccnc2C1=O)C(O)c1ccccc1 (centres undefined) -0.502%
CN(C)c1ccc(/C=C/c2ccnc3ccccc23)cc1C=O -27.4% [at 46.1 µM]
COc1cc2c(cc1OC)CN(C(=O)c1ccc3nc[nH]c3c1)CC2 -3.55%
CC(=O)Nc1ccc(S(=O)(=O)Nc2nc3ccccc3nc2Sc2nncn2C)cc1 -27.3% [at 46.1 µM]
CC(=O)Nc1ccc2nc(NC(=O)c3ccc([N+](=O)[O-])o3)sc2c1 1.09%
COc1ccc(S(=O)(=O)Nc2cccc(-c3ccc4nncn4n3)c2)cc1 -5.05%
CCc1ccc(CNC(=O)Cc2ccc(NC(=O)C3=C(C)OCCS3)cc2)cc1 -1.61%
Cn1ccnc1Sc1nc2ccccc2nc1NS(=O)(=O)c1ccccc1 9.44% [at 46.1 µM]
Cc1cc(NC(=O)NC(=O)c2ccccc2NC(=O)C(C)N)ccc1Oc1ncc(Br)cn1 (centres undefined) -14.1%
Cc1ccc2c(CC(=O)NCc3ccco3)coc2c1C -4.36%
CC1CCN(C(=O)C(C)Sc2nc(-c3ccccc3)cc(C(F)(F)F)n2)CC1 (centres undefined) -0.49% [at 46.1 µM]
CC(=O)Nc1ccc(CC(=O)NCCC(c2ccccc2)c2ccccc2)cc1 -6.14%
Cc1c(NC(=O)c2csc3c2CCCC3)c(=O)n(-c2ccccc2)n1C -0.126% [at 46.1 µM]

Potency, active:
C(=C\c1c[nH]c2ccccc12)/c1ccc2ccccc2n1 18.4 µM
COc1ccc(C(=O)c2sc3nc(C)cc(-c4cccs4)c3c2N)cc1 18.4 µM
Cc1cccc2cc3c(N)c(C(=O)Nc4ccc(N5CCOCC5)cc4)sc3nc12 14 µM
CN(C)c1ccc(/C=C/C(=O)c2c(O)c3ccccc3oc2=O)cc1 1.46 µM
CN1/C(=C\C=C2/SC(=S)NC2=O)C(C)(C)c2ccccc21 2.5 µM
COc1ccc(-c2ccc3c(c2)S(=O)(=O)c2cccc(C(=O)NCCOc4ccccc4)c2C3=O)cc1OC 12.5 µM
O=c1[nH]c2ccccc2nc1/C=C(\O)c1cccs1 18.4 µM
C1=Cc2ccccc2/C1=C\c1cc2c3c(c1)CCCN3CCC2 18.4 µM
O=[N+]([O-])c1ccc(N2CCN(Cc3ccccc3)CC2)c2c1no[n+]2[O-] 15.8 µM
N#Cc1ccc(/C=C\c2nccc3c2[nH]c2ccccc23)cc1 14 µM
COc1ccc2nc3ccccc3nc2c1NC(=O)c1ccc(Br)cc1 14.6 µM
COc1ccccc1N1C(=O)C(Cl)=C(Nc2ccccc2O)C1=O 16.4 µM
O=C(Nc1ccccc1-c1nc2ccccc2[nH]1)c1ccc(N2C(=O)CCC2=O)cc1 23.1 µM
O=C1S/C(=C/c2ccc(N3CCOCC3)o2)C(=O)N1Cc1c(F)cccc1Cl 4.44 µM
Nc1c(C(=O)Nc2nc3ccccc3s2)sc2nc(-c3cccs3)ccc12 18.4 µM
C#CCSc1nc(-c2cccs2)ccc1C#N 8.2 µM
Cn1cc(/C=C/c2ccnc3ccccc23)c2ccccc21 23.1 µM
Cn1ncc(N=Cc2c(O)ccc3ccccc23)c1C(=O)Nc1cccc(Cl)c1 11.6 µM
Nc1c(C(=O)Nc2ccccc2F)sc2nc(-c3ccco3)ccc12 23.1 µM
C[C@]12CCC[C@H](O1)c1c(cc3c(c1O)C(=O)c1c(O)cc(O)cc1C3=O)O2 13 µM
Nc1c(C(=O)Nc2ccc(F)cc2)sc2nc(-c3cccs3)cc(C(F)(F)F)c12 1.84 µM
CCCCN(CCCC)c1ccc(/C=C/c2ccnc3ccccc23)cc1 16.4 µM
